The record followed here is PubChem BioAssay.

Assay [1] relates to Aerobactin synthetase IucA (Klebsiella pneumoniae). Put plainly: inhibition of K. pneumoniae IucA enzyme – biochemical, Tocris library, absorbance (AID 1345561; call rule not given here;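 note: 100% = enzyme without compound and 0% = no enzyme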). The settings on record: purified IucA enzyme assay, absorbance (OD) read-out; stronger effect = lower value;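 tested at 8 µM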.
Assay [2] in a line: viability loss in pontine glioma line – cell-based, SU-DIPG-XVII, MIPE5.0, CellTiter-Glo, qHTS, dose response (AID 1347060; cut-off not given, nearly all actives have AC50 up to about 26 µM;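 note: cells exposed to compound for 48 hours before viability readout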). Particulars: CellTiter-Glo ATP luminescence. For orientation: In ATP-based viability assays light output follows the ATP content of the culture.
Assay [3] in a line: viability loss in pontine glioma line – cell-based, SU-DIPG-XIII, MIPE4.0, CellTiter-Glo, qHTS, dose response (AID 1347061; cut-off not given, nearly all actives have AC50 up to about 37 µM;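 note: cells exposed to compound for 48 hours before readout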). The settings on record: CellTiter-Glo ATP luminescence.
Assay [4] in a line: viability loss in pontine glioma line – cell-based, JHH-DIPG-1, MIPE4.0, CellTiter-Glo, qHTS, dose response (AID 1347062; cut-off not given, nearly all actives have AC50 up to about 27 µM;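 note: cells exposed to compound for two days before readout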). The settings on record: JHH-DIPG-1 viability, CellTiter-Glo ATP luminescence.
Assay [5] is described as follows: viability loss in pontine glioma line – cell-based, SU-DIPG-XIII, MIPE5.0, CellTiter-Glo, qHTS, dose response (AID 1347064; cut-off not given, nearly all actives have AC50 up to about 23 µM;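 note: cells exposed to compound for 48 hours before the viability read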). Particulars: CellTiter-Glo ATP luminescence.
Assay [6] is described as follows: viability loss in pontine glioma line – cell-based, SU-DIPG-XXV, MIPE5.0, CellTiter-Glo, qHTS, dose response (AID 1347065; cut-off not given, nearly all actives have AC50 up to about 26 µM;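 note: cells exposed to compound for 48 hours before ATP readout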). Particulars: CellTiter-Glo ATP luminescence.
Assay [7] in a line: growth inhibition of DIPG cells – cell-based, MIPE4.0 library, CellTiter-Glo luminescence, qHTS (AID 1347066; cut-off not given, nearly all actives have AC50 up to about 30 µM;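 note: cells exposed to compound for 48 hours before readout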). Particulars: SU-DIPG-VI viability, CellTiter-Glo ATP luminescence.
A short description of assay [8]: JHH-DIPG-1 glioma cell viability, MIPE5.0 library, CellTiter-Glo luminescence, qHTS (AID 1347067; cut-off not given, nearly all actives have AC50 up to about 26 µM;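 note: cells exposed to compound for 48 hours before readout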). Particulars: JHH-DIPG-1 glioma viability, CellTiter-Glo ATP luminescence.
A short description of assay [9]: growth inhibition of DIPG cells – cell-based, MIPE5.0 library, qHTS (AID 1347068; cut-off not given, nearly all actives have IC50 up to about 30 µM;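 note: cells exposed to compound for 48 hours before viability readout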). Particulars: SU-DIPG-XXV viability. On the technique in general: qHTS replaces the single test concentration by a dilution series.
The nature of assay [10]: viability loss with induced miR-34 in A549 – imaging, A549 dox-inducible miR-34, nuclei and caspase counts, primary screen (AID 1347080;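 active = compounds whose cell count with miR-34 switched on is under 0.7 times the count with it off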). The settings on record: A549 miR-34 inducible, Hoechst nuclei count, 48 h.
A short description of assay [11]: galactose survival enhancers in mitochondrial complex I cybrids – cell-based, galactose medium, ATP luminescence, primary screen (AID 1645843;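 active = z-score of at least 1.8 in each of two replicates, scored against plate mean and spread of sample wells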;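 note: positive z means more ATP and so rescue of galactose-driven cybrid death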). Particulars: complex I mutant cybrid cells, 72 h, stronger effect = higher value.
A short description of assay [12]: blockers of polyQ-driven CASP3 activation – cell-based (AID 1583). Particulars: polyglutamine-induced caspase-3 activation, cell assay; stronger effect = higher value;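 tested at 10 µM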.
The nature of assay [13]: yeast 75Q aggregation reduction – 75Q-TubU reporter (AID 1593). The settings on record: Yeast 75Q polyglutamine aggregation reporter.
A short description of assay [14]: blockers of cytochrome c efflux from mitochondria – biochemical, purified mitochondria (AID 1603).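 Note: mouse liver mitochondria challenged with calcium chloride; signal normalized to the plate average as 100%.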 Particulars: stronger effect = lower value.
Assay [15] is described as follows: EMT-state selective cytotoxicity in co-culture – imaging, PC-3E GFP, TEM4-18 mCherry, primary screen (AID 1345086).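 For all read-outs here: cells exposed to compound for 72 h before imaging.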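 For red/green cell ratio (normalised): normalised mesenchymal count divided by normalised epithelial count so high means epithelial killing.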 The settings on record: PC-3E GFP / TEM4-18 mCherry co-culture, imaging cell counts, at 1 µM; for red/green cell ratio (normalised): actives lie on both sides, counts scaled to control wells, 1 = unselective.
In assay [16] the target is Mitogen-activated protein kinase 7 (Homo sapiens) (UniProt Q13164). Put plainly: Gal4-ERK5 driven luciferase induction – cell-based, HTS, primary screen (AID 1508626;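 active = luciferase signal above three times the same-plate solvent-only control wells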;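 note: luciferase driven by Gal4-ERK5 fusion binding five Gal4 sites before minimal TATA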). Particulars: HeLa Gal4-ERK5 transactivation, 18 h, at 5 µM, stronger effect = higher value.
Sequence of Mitogen-activated protein kinase 7 (Homo sapiens) (Q13164 whole entry, looked up, the tested form may be a part): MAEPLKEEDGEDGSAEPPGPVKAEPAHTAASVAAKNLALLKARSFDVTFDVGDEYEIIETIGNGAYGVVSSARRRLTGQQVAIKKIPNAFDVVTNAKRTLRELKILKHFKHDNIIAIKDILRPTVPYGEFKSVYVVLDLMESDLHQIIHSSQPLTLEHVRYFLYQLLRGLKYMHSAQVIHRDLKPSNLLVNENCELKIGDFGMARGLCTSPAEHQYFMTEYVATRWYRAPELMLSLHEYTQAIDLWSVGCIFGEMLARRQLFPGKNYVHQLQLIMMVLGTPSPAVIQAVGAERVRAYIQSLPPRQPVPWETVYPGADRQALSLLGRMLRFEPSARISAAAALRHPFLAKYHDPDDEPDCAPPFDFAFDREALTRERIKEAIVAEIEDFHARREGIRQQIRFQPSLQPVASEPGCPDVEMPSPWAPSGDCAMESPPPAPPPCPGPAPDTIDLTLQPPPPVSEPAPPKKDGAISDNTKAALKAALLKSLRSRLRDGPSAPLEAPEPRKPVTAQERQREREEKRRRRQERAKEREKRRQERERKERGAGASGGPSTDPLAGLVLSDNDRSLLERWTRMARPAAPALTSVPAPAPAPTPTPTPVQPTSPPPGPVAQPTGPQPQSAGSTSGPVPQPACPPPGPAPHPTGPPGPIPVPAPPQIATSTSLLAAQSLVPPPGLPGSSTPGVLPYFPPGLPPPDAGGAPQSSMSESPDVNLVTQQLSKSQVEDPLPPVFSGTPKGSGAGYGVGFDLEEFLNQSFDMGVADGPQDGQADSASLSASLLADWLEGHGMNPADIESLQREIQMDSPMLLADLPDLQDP
Assay [17] in a line: P. berghei load reduction in hepatocytes – cell-based, HepG2, luciferase luminescence, HepG2 viability, primary screen (AID 624349; in the data active = parasite load remaining mostly below about 12%, no sharp cut-off; inactive = mostly above about 10%;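 note: 100% = mean of DMSO negative control wells on the same plate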). Particulars: P. berghei liver stage in HepG2, luciferase luminescence, concentration not given here; parasite load remaining: stronger effect = lower value; viability: measured here: HepG2 viability without parasites.
Where [18] appears, read: measured here: epithelial PC-3E GFP cell survival.
Setting [19] is: measured here: mesenchymal TEM4-18 mCherry cell survival.

Where “and” joins values, the source holds several entries; their conditions need not be identical. Equal values may be shown once. Results filed as inconclusive are left out. Calls of active or inactive are those of the source.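 Rule for the calls, unless noted: active = compounds killing one labelled cell type while sparing the other, by normalised counts and ratio limits, not self-fluorescent; inactive = the rest.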

As usually defined, the remaining activity is the signal under treatment as a percentage of the control signal. The term AC50 denotes the midpoint of the concentration-response curve, whichever way the signal moves. Usually IC50 stands for the concentration needed to halve the response being measured. Consider `CC(C)[C@H](CO)Nc1nc(Nc2cccc(Cl)c2)c2ncn(C(C)C)c2n1`, for which the remaining activity in assay [1] is 115% (inactive). Moreover, the concentration at half-maximal activity (AC50) in [2] was 14.8 µM (active); in [3] it was 20.9 µM (active); in assay [4], 16.6 µM (active); in assay [5] it was 14.8 µM (active); in [6], 7.42 µM (active); in assay [7] it was 20.9 µM (active). The AC50 in assay [8] is 14.8 µM (active). Moreover, the concentration for half-maximal inhibition (IC50) in assay [9] was 16.6 µM (active). Moreover, the fold change in assay [10] (stronger effect = lower value, cell number ratio, induced over uninduced) is 1.01 (inactive); in [10] (measured here: relative caspase fold change +Dox/-Dox) it was 0.968. For the same compound, the cell count in [10] (measured here: total cells with miR-34 induction, stronger effect = lower value) was determined as 1040; in assay [10] (measured here: total cells without miR-34 induction) it was 1030. Besides, the z-score in [11] is -0.745 (inactive).

One may read the inhibition as the drop in the measured response relative to a control, in per cent. Turning to `CC1=C2C(=CO[C@H](C)[C@H]2C)C(=O)C(C(=O)O)=C1O`, the inhibition in assay [12] was found to be 1.38%. Moreover, in assay [13], the score was found to be 0.74. In assay [14], the cytochrome c release ratio worked out at 0.99. Besides, the red/green cell ratio (normalised) in assay [15] was 1.08 (inactive) and 1.06 (inactive) and 0.92 (inactive). Also, the normalised cell number is 0.92 and 0.97 and 1.03 in [15] (setting [18]); 0.99 and 1.03 and 0.95 in assay [15] (setting [19]). The luciferase signal in assay [16] was 52 AU (inactive).

In general, viability refers to a read-out of living cells in per cent, often relative to untreated cells. As to `O=C(/C=C/c1ccc(O)c(O)c1)OC(Cc1ccc(O)c(O)c1)C(=O)O` (stereo not given), in assay [17], the parasite load remaining was 107% (inactive) and the viability stood at 70.8%. Also, the red/green cell ratio (normalised) in [15] was 1.03 (inactive). This compound also gave a normalised cell number in assay [15] (setting [18]) of 1.08. Moreover, in assay [15] (setting [19]), the normalised cell number was 1.12.

On to `CC(=O)Oc1ccc2c(c1)CCC1C2CC[C@]2(C)C(=O)CCC12` (stereo not given in full), for which, in assay [17], the parasite load remaining was 88.9% (inactive) and the viability turned out to be 66.4%. Further, the red/green cell ratio (normalised) in [15] was 0.81 (inactive). This compound registered a normalised cell number in assay [15] (setting [18]) of 1.27. Further, the normalised cell number in [15] (setting [19]) worked out at 1.03.

As for `CC(=O)Oc1ccc2c(c1)CCC1C2CC[C@@]2(C)C1CC[C@@H]2OC(C)=O` (stereo not given in full), in assay [12], the inhibition came to 10.6%. Further, the score in assay [13] is -0.45. Besides, the cytochrome c release ratio in [14] was 1. In addition, in [17], the parasite load remaining is 102% (inactive) and the viability is 70.5%. Besides, the red/green cell ratio (normalised) in [15] is 0.86 (inactive). In addition, in assay [15] (setting [18]), the normalised cell number is 1.29. The compound further showed a normalised cell number in assay [15] (setting [19]) of 1.12.

On to `COC(=O)C(N)CS` (stereo not given), for which the inhibition in [12] is -5.77%. For the same compound, in [13], the score was 1.37. In addition, in [14], the cytochrome c release ratio was determined as 1.33. In addition, in [17], the parasite load remaining is 102% (inactive) and the viability turned out to be 69.9%. For the same compound, in assay [15], the red/green cell ratio (normalised) was 0.97 (inactive). The same compound yielded a normalised cell number in [15] (setting [18]) of 1.14. This compound yielded a normalised cell number in [15] (setting [19]) of 1.11.

Regarding `CC(C)(C)NC[C@@H](O)COc1nsnc1N1CCOCC1`, in assay [12], the inhibition came out at 6.36%. This compound also showed a score in assay [13] of 1.66. In addition, the cytochrome c release ratio in [14] was found to be 1.02. Further, in [17], the parasite load remaining is 198% (inactive). Also, the viability in assay [17] was 72.4%. Further, in assay [15], the red/green cell ratio (normalised) is 1.2 (inactive). In addition, the results for the normalised cell number in [15] (setting [18]) and in [15] (setting [19]) were 0.88 and 1.05, respectively.
